# Test results taken from PubChem BioAssay.
# Test: binders from COS7 lysate, DM2A8 probe, primary screen, torsin A project, cell lysate, small-molecule microarray, fluorescence 635/667 (AID 1065)
# Details: higher = more signal, COS7 lysate expressing mutant human TOR1A
row,SMILES,composite z-score
1,C[C@@]1([C@@H](NS(=O)(=O)c2cccc3cccnc23)c2ccc(-c3ccccc3)cc2)C[C@H]1C1CCCCC1,0.0816
2,O=C1O[C@H](c2ccccc2)[C@H](c2ccccc2)N2[C@H]1[C@@H](C(=O)N1CCN(c3ncccn3)CC1)[C@]1(C(=O)Nc3ccc(C#CC4(O)CCCCCC4)cc31)[C@H]2c1ccc(O)cc1,2.01
3,C=CCC(OC(C)=O)[C@@H]1[C@@H](N(Cc2ccc(-c3ccccc3)cc2)C(=O)Cc2ccc(OC)cc2)c2cc(OCCCO)ccc2N1C(=O)c1ccc2ccccc2c1 (stereo not given in full),1.09
4,O=C(NC1CC1)[C@@H]1c2ccccc2C(=O)N(C2CCCCC2)[C@H]1c1ccc(CO)cc1,0.642
5,COC(=O)[C@@]1(Cc2ccccc2)[C@H]2c3cc(C(=O)N(C)C)n(Cc4nc5ccccc5[nH]4)c3C[C@H]2CN1C(=O)c1ccccc1,1.08
6,C=CCOC(=O)[C@@H]1[C@H]2C(=O)O[C@H](c3ccccc3)[C@H](c3ccccc3)N2[C@H](c2ccc(OCCOC(=O)[C@@H]3C[C@@H]4C(=O)N[C@@H](CC(C)C)C(=O)N4[C@@H]3c3ccc(O)cc3)cc2)[C@@]12C(=O)Nc1ccc(I)cc12,0.17
7,COCCOC(=O)N1C(=O)[C@@]2(c3cc(C#CCNC(N)=O)ccc31)[C@H](C(N)=O)[C@H]1C(=O)O[C@H](c3ccccc3)[C@H](c3ccccc3)N1[C@@H]2c1ccc(O)cc1,0.0947
8,C=CCNC(=O)[C@H]1[C@@H]2C(=O)O[C@@H](c3ccccc3)[C@@H](c3ccccc3)N2[C@@H](c2ccc(OCCO)cc2)[C@]12C(=O)Nc1ccc(C#Cc3ccc(OC)cc3)cc12,0.897
9,CN1C(=O)C2C=CC(C(O)c3ccc(I)cc3)N(N(c3ccccc3)c3ccccc3)C2C1=O (stereo not given),-0.272
10,Cc1ccc(S[C@]2(C(=O)NCc3ccccc3)CC(=O)N(Cc3ccccc3Cl)[C@@H]2c2ccc(CO)cc2)cc1,-0.363
11,C[C@]1(C(=O)O)c2ccccc2C(=O)N(Cc2cc(C(F)(F)F)cc(C(F)(F)F)c2)[C@H]1c1ccc(CO)cc1,-0.48
12,COC(=O)C(CC#Cc1ccc2c(c1)[C@]1(C(=O)N2)[C@H](C(N)=O)[C@H]2C(=O)O[C@H](c3ccccc3)[C@H](c3ccccc3)N2[C@@H]1c1ccccc1OCCO)C(=O)OC,1.81
13,COC(=O)[C@@]1(Cc2ccc(F)cc2)[C@H]2c3cc(C(=O)N(C)C)n(Cc4ccc(C(F)(F)F)nc4)c3C[C@H]2CN1C(=O)c1ccccc1,0.474
14,CCN1C(=O)C2CC(=O)C3C(CN(S(=O)(=O)c4ccc(C)cc4)C3c3ccc(C)cc3)C2C1=O (stereo not given),0.122
15,C=C[C@H](OC)[C@@H](O)c1ccc(OC)c(O)c1,-1.02
16,CCCCCN1CC=CC23O[C@@H]4/C=C\CCCOC(=O)C4[C@H]2C(=O)N(CCCCCO)[C@@H]3C1=O (stereo not given in full),-0.291
17,CC(C)C[C@H]1NC(=O)CNC(=O)[C@@]23C(=O)N[C@@H](Cc4ccccc4)C2[C@H](C)[C@@]2(C)O[C@H]2C3/C=C/C/C=C\CNC1=O (stereo not given in full),0.11
18,C=CCNC(=O)[C@@H]1[C@H]2C(=O)O[C@H](c3ccccc3)[C@H](c3ccccc3)N2[C@H](c2ccc(OCCO)cc2)[C@@]12C(=O)Nc1ccc(C#CCNC(N)=O)cc12,-0.262

row,SMILES,composite z-score
1,CC(C)[Si](C#Cc1ccccc1)(O[C@H](c1ccccc1)c1cn(Cc2ccccc2)nn1)C(C)C,0.884
2,C=C(C(=O)CC[C@@H](OC(=O)c1cccnc1)c1cccc(OCCO)c1)C(C)C,-0.0785
3,CCCCN1CC=CC23O[C@@H]4/C=C\CCC(C)OC(=O)C4[C@H]2C(=O)N(CCO)[C@@H]3C1=O (stereo not given in full),1.97
4,O=C/C=C/c1ccc(-c2ccccc2)cc1,-0.0761
5,COc1cc(CO)cc(I)c1O[C@H]1C=C(C(=O)NCCO)C[C@@H](N(CCN2CCOCC2)C(=O)C2CCCO2)[C@@H]1O (stereo not given in full),0.193
6,CC(C)C[C@@H]1NC(=O)[C@H]2C[C@@H](C(=O)O)[C@@H](c3cccc(OCCO)c3)N2C1=O,1.76
7,COc1cc(Cc2cc3c(c(CCc4ccccc4)n2)[Si](C(C)C)(C(C)C)O[C@H]3c2ccccc2)cc(OC)c1OC,-0.133
8,C=CCNC(=O)[C@@H]1[C@H]2C(=O)O[C@H](c3ccccc3)[C@H](c3ccccc3)N2[C@H](c2ccc(O)cc2)[C@@]12C(=O)Nc1ccc(C#CC3=CCCCC3)cc12,1.23
9,Cc1cccc([C@H]2C[C@H]3C(Br)=C[C@@]2(CO)C(=O)[C@]32CO2)c1,-0.65
10,COCCOC(=O)N1C(=O)[C@@]2(c3cc(C#CCCO)ccc31)[C@H](C(=O)N1CCN(c3ncccn3)CC1)[C@H]1C(=O)O[C@H](c3ccccc3)[C@H](c3ccccc3)N1[C@@H]2c1ccc(OCCO)cc1,0.713
11,COC(=O)[C@H](Cc1ccccc1)N1CC(C)(OC)O[C@@H](Cc2ccccc2)[C@H]1/C=C/C1CC1 (stereo not given in full),0.12
12,CCOC(=O)C1=CCC(c2ccncc2)N(S(=O)(=O)c2ccc(C)cc2)C1 (stereo not given),-0.128
13,COC(=O)[C@@]1(Cc2ccc(F)cc2)[C@H]2c3cc(C(=O)N4CCCC4)n(Cc4ccc(C(F)(F)F)nc4)c3C[C@H]2CN1C(=O)c1ccccc1,-0.0219
14,COCCOC(=O)N1C(=O)[C@@]2(c3cc(C#CCNC(N)=O)ccc31)[C@H](c1ccccc1OCCO)N1[C@H](c3ccccc3)[C@H](c3ccccc3)OC(=O)[C@H]1[C@@H]2C(=O)N1CCCCCCC1,0.646
15,CCCCC(=C=CC[C@@H](O)c1ccccc1OCCO)C[C@@H](O)c1ccccn1,0.362
16,O=C(NCC(F)(F)F)[C@@H]1c2ccccc2C(=O)N(Cc2cc(C(F)(F)F)cc(C(F)(F)F)c2)[C@H]1c1ccc(CO)cc1,-0.147
17,CC(CO)N1C(=O)[C@@H]2[C@H]3C(=O)OCC=C[C@H]3OC23C=CCN(c2ccc4ccccc4c2)C(=O)[C@@H]13 (stereo not given in full),-1.47
